Measurements from the supplement of paper PMC6555819.

System: VDR:RXRa (NR concentration 270 nM, RXRa partner concentration 90 nM)
Experiment: PBM binding z-score (relative to random genomic background probes); higher = stronger binding; sequences stand for … in GC…GCGATTGACAGCGTAGAATGAAGG
Procedure: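 Protein-binding microarray (Agilent 4x180K custom design, double-stranded 60-nt probes: 5' GC cap, 34-nt variable region, 24-nt constant primer region; full probe sequence given). Purified or IVT nuclear receptor:RXRα heterodimers (3:1 NR:RXRα, mostly 270:90 nM) or homodimers were incubated for 1 h in PBS with 2% milk and no ligand, then detected with Alexa488 antibodies. Fluorescence from o1-orientation probes (~5 replicates averaged) was converted to z-scores against 500 random hg19 background probes. Variable regions are seed direct-repeat (DR0–DR5) sites, all their single-nucleotide variants and half-site ablations.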

Row | Sequence | PBM binding z-score
1 | TCAGACCGGTGAAGGTAACTCAGGTACGCAGTCG | 0.501
2 | GATACAGGGTTAAGGCCAGAGTACGCGTATTGAT | 1.05
3 | ATCTCTCGGTAAAGATAGTTCAGTGAATGCAAAT | 0.595
4 | CTCGAAAGGTCGGTTGAGGTGAGTATCCGGATAA | 2.13
5 | ATATGTTGGTTACATCCGGGTCATTCAGGCTATG | 3.42
6 | GCTATGAGTTGAAAGGGCAACCGAATGATTCTCG | 1.2
7 | GCTGCTAAGTCAGGTTGGTCAGCTAACGGGTACG | -0.547
8 | CGTCAAAGTTCAACTAAGGTAACATAAAGCACGC | 4.72
9 | CGTCGAAGGTCAGCAGGTCAGTGAAAGCGACGTG | 3.61
10 | CATACTGGGCCATCAGGTCATTGATATCAACGTT | 2.28
11 | ACTATGAGTTGAGACGAGGGCAACCGATAGGTTG | 1.9
12 | AGTTAAAGTTCAGGACGAGGTAACGTAAAGCACG | 3.01
13 | TCGAGTAGGTTAGTCGGGGCAATCAGCCAACATA | 1.05
14 | CTACCAGGGTGAACAAGGTCGTTGATTACTATTC | 6.27
15 | TAACCTAGGTCAGATCGGGCCAGTATACGCTATA | 1.52
16 | GCTTACGGGTCAAAGGTTATCGCATGAATAGAAT | 5.72
17 | TCTTGTAGATCAGCAGGATAAGAAAGCTGGCCAA | -0.113
18 | TCTAGTAGGTTAGGGGCATTCAGAATGGCGTCGA | 1.04
19 | CCGACTGGGGCAAGCTTACCATAACGCACAGCCA | -0.753
20 | TCTTGTAGATCAACAGGAGCTTAAGAAAGATCGA | -0.21

Row | Sequence | PBM binding z-score
21 | TCATATAGGTAAAGGTAAAAGTCGAACGATATGA | 0.657
22 | ATCTCTAGGTACAAGTTCAGTGAATCCCGAGGAT | 1.96
23 | ATCGAAAGGTCGAAGAGGTGAGTATACACCGTTT | 4.47
24 | TCTATTAGCTGATTAGGGCAACCGAAACAGCGGA | 0.11
25 | GCTGCTAGGTCAGGCTGGTCAGCTAACGGGTACG | 0.677
26 | TCGAGTAGGTTACCAATGGGGCATCCAGCTTTCT | -0.0688
27 | CAAAGTAGGTCAAAGGTCAAAGTCGAGCCAACCA | 6.63
28 | AGAATGAGCTTACCAAAGATCAGGGAAACGCTTG | -0.591
29 | TCAGACAGGTGAAGGTAGCTCAGGTACGCAGTCG | 0.353
30 | ATCACTAGGTAAAGATAGTTCAGTGAATGCAAAT | 0.888
31 | TATACAGGGCCAAAGGCCAGAGTACGAATGTCGA | 0.13
32 | GCTTACGGGACAAAGGTTATAGCATGAATAGAAT | 1.24
33 | GTACCAAGGTGAATAGGCCGTTGATGAGTAGGCG | -0.0408
34 | GCTAGCAGGCCATTTGGGTCACCCAATGACGGGC | 1.07
35 | TGAATGAGGTTACAGATCAGGGAACGTGGCGTCG | 0.932
36 | GCGACTGGGGCATCAGCAGGATACCATAACTTAA | -0.816
37 | CCGAGTAGGTAATGGGGCATTCAGGCAACGGTGA | -0.509
38 | ATCTCTAGGTAACACTCAGTTCAGTGAAGAACGC | 1.97
39 | ACTCGGAGGACACAGGTCAGAGCTACGCCAGTGA | 0.834
40 | CGTCAAAGTTCAAATAAGGTAACGTAAAGCACGC | 4.74
